In PubChem BioAssay (NCATS):
Results filed as inconclusive are left out. Calls of active or inactive are those of the source. Calls follow the shape of the dose curve; as a rule, active = well fitted inhibition curve with a large enough effect; inconclusive = small, poorly fitted or top-dose-only effect; inactive = flat fitted curve, though single readings scatter.

Each compound was assayed on CP247 (assay: qHTS profiling for inhibitors of Plasmodium falciparum proliferation (AID 504749; also: nearly all actives have a fitted effect of over 60% in size;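 as to activity, negative = inhibition: 0% = DMSO vehicle and full inhibition = artemisinin control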)). Settings: P. falciparum in erythrocytes, SYBR Green DNA, 72 h; series mostly up to 28.7 µM; activity, negative = inhibition: at the top concentration.
Outline: (§1)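 Three-day growth assay of blood-stage parasites in erythrocytes (0.3% parasitemia, 2.5% hematocrit) at 37 C, 5% CO2, quantified by SYBR Green DNA staining after overnight detergent lysis.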
Potency is read from the fitted curve at half-maximal effect.

Potency, active:
CN[C@H](C)CCC=C(C)C 398 nM

activity, negative = inhibition, inactive:
CC1(C)C2CC[C@]1(C)[C@@H](O)C2 4.66%
OCC1O[C@H](Oc2ccc(O)cc2)C(O)C(O)C1O (stereo partly specified) 10.4%
Nc1nc(F)nc2c1ncn2[C@@H]1O[C@H](CO)[C@@H](O)[C@H]1O 10%
CC1OC(OC2CCC3(C)C(CCC4C3CC(O)C3(C)C(C5=CC(=O)OC5)CCC43O)C2)CC(O)C1OC1CC(O)C(OC2CC(O)C(OC3OC(CO)C(O)C(O)C3O)C(C)O2)C(C)O1 (stereo unspecified) -3.51%
CC1OC(OCC2OC(Oc3c(-c4ccc(OCCO)c(OCCO)c4)oc4cc(OCCO)cc(O)c4c3=O)C(O)C(O)C2O)[C@@H](O)C(O)C1O (stereo partly specified) -21.5%

What follows are compounds tested on CP250 in the same assay as above. Settings: P. falciparum in erythrocytes, SYBR Green DNA, 72 h; series mostly up to 28.7 µM; activity, negative = inhibition: at the top concentration.
Outline: as §1

activity, negative = inhibition, inactive:
CCCCCCCCCCCCCCCC(=O)OC[C@H](O)[C@H]1OC[C@@H](O)[C@@H]1O 1.17%
C[C@H]1OC(OC2C(O)[C@@H](O)C(OC3C(O)[C@@H](O)C(O)O[C@@H]3CO)O[C@@H]2CO)[C@H](O)C(O)C1N[C@H]1C=C(CO)[C@@H](O)[C@H](O)C1O (stereo partly specified) 0.972%
CCN(CC)CC(=O)Nc1c(C)cc(C)cc1C -7.31%
CC(=O)N[C@H]1[C@H](O[C@@H]2c3ccc(c(Cl)c3)Oc3cc4cc(c3O[C@@H]3O[C@H](CO)[C@@H](O)[C@H](O)C3C)Oc3ccc(cc3Cl)C[C@H]3NC(=O)[C@@H](N)c5ccc(O)c(c5)Oc5cc(O)cc(c5)[C@H](NC3=O)C(=O)N[C@H]4C(=O)N[C@H]3C(=O)N[C@@H]2C(=O)N[C@@H](C(=O)O)c2cc(O)cc(O[C@H]4O[C@H](CO)[C@@H](O)C(O)[C@@H]4O)c2-c2cc3ccc2O)O[C@H](CO)[C@@H](O)[C@@H]1O (stereo partly specified) 1.4% [at 12.8 µM]
NC(=O)c1ncn(C2OC(CO)C(O)C2O)c1N (stereo unspecified) 2.96%
CC1(Cn2ccnn2)[C@H](C(=O)O)N2C(=O)C[C@H]2S1(=O)=O (stereo partly specified) 9.23%
CN(C)CC/C=C1\c2ccccc2COc2ccc(CC(=O)O)cc21 2.24%
CCCC(=O)O[C@]1(C(=O)COC(C)=O)CC[C@H]2C3C[C@H](F)C4=CC(=O)C=CC4(C)[C@@]3(F)[C@@H](O)CC21C (stereo partly specified) 1.58%
OCCN1CC(O)C(O)C(O)C1CO (stereo unspecified) 7.31%
CC(CCC(=O)O)C1CCC2C3C(=O)C[C@@H]4CC(=O)CC[C@@]4(C)C3CC(=O)[C@]12C (stereo partly specified) -10.3%
O=C(OC[C@@H]1O[C@@](O)(COC(=O)c2cccnc2)[C@H](OC(=O)c2cccnc2)[C@H]1OC(=O)c1cccnc1)c1cccnc1 0.685%
O=[N+]([O-])O[C@H]1CO[C@H]2[C@@H]1OC[C@H]2O 11.6%
COc1cccc(OC)c1C(=O)NC1C(=O)N2C1SC(C)(C)C2C(=O)O (stereo unspecified) 3.29%
NC[C@@H]1O[C@H](OC2[C@@H](CO)O[C@@H](OC3[C@H](O)[C@H](N)C[C@H](N)[C@H]3OC3O[C@H](CO)[C@@H](O)[C@H](O)[C@@H]3N)[C@H]2O)C(N)[C@H](O)[C@@H]1O (stereo partly specified) -5.28%
Cc1ccc(S(=O)(=O)NC(=O)NC(C)Cc2ccccc2)cc1 (stereo unspecified) 1.01%
OCCOC[C@H]1O[C@H](OCCO)[C@H](OCCO)[C@@H](OCCO)[C@@H]1OCCO (tested in a mixture with another compound) 2.56%
C[S+](C)CC[C@H](N)C(=O)O 3.42%
CC[C@@H]1/C=C(\C)C[C@H](C)C[C@H](OC)[C@H]2O[C@@](O)(C(=O)C(=O)N3CCCC[C@H]3C(=O)O[C@H](/C(C)=C/[C@@H]3CC[C@H](Cl)[C@H](OC)C3)[C@H](C)[C@@H](O)CC1=O)[C@H](C)C[C@@H]2OC 1.26%
NC(=O)C1CC2(NC(=O)NC2=O)c2cc(F)ccc2O1 (stereo unspecified) 6.55%
CN1[C@@H]2CC[C@@H]1CC(OC(=O)[C@H](CO)c1ccccc1)C2 (stereo partly specified) -0.842%

Potency, active:
CCCCC(=O)OCC(=O)[C@]1(O)Cc2c(O)c3c(c(O)c2[C@H](OC2CC(NC(=O)C(F)(F)F)C(O)C(C)O2)C1)C(=O)c1c(OC)cccc1C3=O (stereo partly specified) 2510 nM
C[C@H]1[C@@H](OC(=O)CCC(=O)O)OC2OC3(C)CC[C@H]4[C@H](C)CC[C@@H]1[C@@]24OO3 (stereo partly specified) 4.5 nM
COc1cc2c(cc1O)CCN[C@@]21CS[C@H]2c3c(OC(C)=O)c(C)c4c(c3C(COC1=O)N1C2C2c3c(cc(C)c(OC)c3O)CC([C@@H]1O)N2C)OCO4 (stereo partly specified) 4 nM
C[n+]1c2cc(N)ccc2cc2ccc(N)cc21 1120 nM
CC[C@@]1(O)C[C@H](O[C@H]2C[C@@H](N(C)C)[C@@H](O[C@H]3C[C@@H](O)[C@@H](O[C@H]4CCC(=O)[C@@H](C)O4)[C@@H](C)O3)[C@@H](C)O2)c2c(cc3c(c2O)C(=O)c2c(O)cccc2C3=O)[C@H]1C(=O)OC 251 nM
